Assay results published in ChEMBL document CHEMBL1857833, “Screening and optimization of specific chemical series against human African Trypanosomiasis (HAT)”.
Where “and” joins values, the source holds several entries; their conditions need not be identical. Identical values can stand only once. In all, about 4,400 compounds went through this assay and about 390 (8.9%) showed an effect of 50% or more. The entries come from a sample that favours strong results as a whole.

tested on: Trypanosoma brucei; test: DNDI: Inhibition of Human African Trypanosomiasis, SBRI 427, in vitro at 2 ug.mL-1; type: functional

Structure (SMILES)	% inhibition
O/N=C(/c1cccnc1Oc1ccc2ccccc2c1)N1CCC2CCCCC2C1 (stereo not drawn)	100%
CC(C)c1ccc(N/C(=N\O)c2ccnc(Oc3ccc(F)c(F)c3)c2)cc1	22%
COc1ccc(Oc2nc(C)ccc2/C(=N/O)N2CCCCC2)cc1	28%
CCOc1ccccc1-c1nc(CN2CCN(c3ccc(C)cc3C)CC2)co1	7%
COc1cc(C)ccc1Oc1nc(C)ccc1/C(=N/O)N1C(C)C=CC1C (stereo not drawn)	-2%
O/N=C(\NC1CCCC1)c1ccnc(Oc2ccc(F)c(F)c2)c1	101%
CC1CC(NCc2coc(-c3ccc(C(F)(F)F)cc3)n2)CC(C)(C)C1 (stereo not drawn)	98%
CC1C=CC(C)N1Cc1coc(-c2ccccc2Cl)n1 (stereo not drawn)	0%
COc1ccc(Oc2ncccc2/C(=N/O)NCc2ccncc2)cc1	-2%
CCC(CC)N/C(=N\O)c1cccnc1Oc1ccc(F)cc1	96%
CC1CC(C)CN(/C(=N\O)c2ccc(Oc3cc(Cl)ccc3Cl)nc2)C1 (stereo not drawn)	10%
CCOc1ccc(-c2nc(CNC(C)C3CCCCC3)co2)cc1 (stereo not drawn)	87%
CCOc1ccccc1CN/C(=N\O)c1ccc(C)nc1OCc1ccccc1F	8%
COc1ccc(Oc2cc(/C(=N/O)NCC(C)(C)C)ccn2)cc1	92%
Brc1ccccc1-c1nc(CNC2CCc3ccccc32)co1 (stereo not drawn)	7%
CCCCN(CC#N)Cc1coc(-c2ccc(OC)cc2)n1	1%
Brc1ccc(-c2nc(CNC3CCN(Cc4ccccc4)C3)co2)cc1 (stereo not drawn)	2%
Cc1ccc2cccc(Oc3cc(/C(=N/O)NCc4c(F)cccc4F)ccn3)c2n1	17%
CC1(C)[C@H]2CC[C@@H](CNCc3coc(-c4cccc(F)c4)n3)[C@@H]1C2	42%
Brc1ccc(-c2nc(CNCCN3CCOCC3)co2)cc1	-53%
O/N=C(\NCCN1CCOCC1)c1cccnc1Oc1ccc2ccccc2c1	-10%
CC1CCCN1/C(=N\O)c1cccnc1Oc1ccc(Cl)cc1 (stereo not drawn)	-13%

Structure (SMILES)	% inhibition
O/N=C(/c1cccnc1OCc1ccccc1F)n1ccnc1	-10%
O/N=C(/c1cccnc1Oc1ccccc1Cl)N1CCN(C2CCCC2)CC1	-2%
Cc1cccc(-c2nc(CN(C)CC#N)co2)c1	4%
CCOc1ccccc1CNCc1coc(-c2ccc(OC)cc2)n1	-13%
CN(C)CCN(Cc1ccccc1)Cc1coc(-c2cccc(F)c2)n1	-25%
CCOC(=O)CC(C)NCc1coc(-c2ccc(Cl)cc2Cl)n1 (stereo not drawn)	-1%
COc1ccc(CCN(C)Cc2coc(-c3ccc(F)cc3)n2)cc1OC	-7%
CCC(CC)CNCc1coc(-c2cccc(F)c2)n1	18%
CCOc1ccccc1CN/C(=N\O)c1cccnc1OCC(C)C	3%
CC(C)C(C)NCc1coc(-c2ccc(O)cc2)n1 (stereo not drawn)	33%
COc1ccc(-c2nc(CNC[C@@H]3CC[C@H]4C[C@@H]3C4(C)C)co2)cc1	97%
CSc1ccc(Oc2nc(C)ccc2/C(=N/O)n2ccnc2)cc1	-8%
CCOc1ccccc1CN/C(=N\O)c1ccc(Oc2ccc(C)cc2OC)nc1	25%
COc1ccc(-c2nc(CN3CCCCCC3)co2)cc1	18%
CC(C)c1nccn1Cc1coc(-c2ccc(OC(F)(F)F)cc2)n1	56%
Clc1ccc(-c2nc(CNC3CCN(Cc4ccccc4)C3)co2)c(Cl)c1 (stereo not drawn)	18%
Cc1ccc(/C(=N/O)NCC2CCCCC2)c(Oc2ccc(Cl)cc2)n1	-11%
COc1ccc(CNCc2coc(-c3cccc4ccccc34)n2)c(OC)c1	57%
CC(C)COc1ncccc1/C(=N/O)NC1CCCCC1	82%
O/N=C(\Nc1ccccc1)c1ccc(Oc2ccc3ccccc3c2)nc1	-7%
Cc1cccc(CNCc2coc(-c3ccc(O)cc3)n2)c1	-10%
CC1CCC(N/C(=N\O)c2ccc(Oc3ccc(Cl)cc3)nc2)CC1 (stereo not drawn)	88%

Structure (SMILES)	% inhibition
Cc1ccc(/C(=N/O)N2C(C)C=CC2C)c(Oc2ccc(F)c(Cl)c2)n1 (stereo not drawn)	8%
CC1CC(C)CN(/C(=N\O)c2ccc(Oc3ccc(Cl)cc3)nc2)C1 (stereo not drawn)	0%
CCOc1ccccc1-c1nc(CNCCCn2ccnc2)co1	32%
Brc1ccccc1-c1nc(CN(Cc2ccccn2)Cc2ccccn2)co1	9%
CC1CCCN1/C(=N\O)c1ccc(Oc2ccc3ccccc3c2)nc1 (stereo not drawn)	99%
COc1ccc(Oc2cc(/C(=N/O)N3C(C)CCCC3C)ccn2)cc1 (stereo not drawn)	10%
CCOc1ccc(-c2nc(CNc3ccc(OC)cc3)co2)cc1	-21%
O/N=C(\NCc1cccs1)c1cccnc1Oc1c(F)cccc1F	73%
Cc1cc(N2CCN(Cc3coc(-c4ccccc4Cl)n3)CC2)c2ccccc2n1	7%
N/C(=N\O)c1ccnc(Oc2cccc3c2CCCC3)c1	7%
CC(C)(C)CNCc1coc(-c2ccc(C(C)(C)C)cc2)n1	99%
COc1ccc(Oc2ncccc2/C(=N/O)NCC(C)(C)C)cc1	98%
CCOc1cccc(-c2nc(CN3CCN(c4cc(C)nc5ccccc45)CC3)co2)c1	11%
Cc1ccc([C@@H](C)NCc2coc(-c3ccc(OC(F)(F)F)cc3)n2)cc1	-17%
Cc1ccc(/C(=N/O)NCCN2CCOCC2)c(Oc2cccc3ccccc23)n1	-6%
CCc1ccc(Oc2ccc(/C(=N/O)N3CCCCC3)cn2)cc1	68%
Nc1cc(-c2ccccc2)n(Cc2coc(-c3ccc(OC(F)(F)F)cc3)n2)n1	-3%
Cc1ccccc1-c1nc(CN2CCN(c3ccc(F)cc3)CC2)co1	-10%
CCOc1ccc(-c2nc(CN3CC(C)OC(C)C3)co2)cc1 (stereo not drawn)	-8%
CN(Cc1coc(-c2cccc3ccccc23)n1)C(C)(C)C	7%
O/N=C(\NCc1ccccc1)c1cccnc1OCc1ccccc1F	37%
COCCN(CCOC)Cc1coc(-c2ccc(C(C)(C)C)cc2)n1	-1%

Structure (SMILES)	% inhibition
CCOc1ccc(-c2nc(CNCC(C)(C)CN(C)C)co2)cc1	39%
C#CC(CC)(CC)NCc1coc(-c2ccc(OC)cc2)n1	-8%
C#CC1(NCc2coc(-c3ccccc3Cl)n2)CCCCC1	-12%
Cc1cc(C)cc(Oc2ccc(/C(=N/O)N3C(C)CCC3C)cn2)c1 (stereo not drawn)	6%
O/N=C(\NCC1CCCCC1)c1cccnc1OCC(F)(F)F	0%
COc1cccc(-c2nc(Cn3ccnc3C(C)C)co2)c1	5%
COc1ccc(CN/C(=N\O)c2cccnc2Oc2ccccc2)cc1	14%
CC(NCc1coc(-c2ccccc2Br)n1)C1CCCCC1 (stereo not drawn)	-30% and -35%
COc1cc(C)ccc1Oc1nc(C)ccc1/C(=N/O)NCC1CCCO1 (stereo not drawn)	15%
Cc1ccc(/C(=N/O)N2CCC(N(C)C)C2)c(Oc2ccc3ccccc3c2)n1 (stereo not drawn)	20%
Cc1ccc(Oc2cc(/C(=N/O)NCc3cccs3)ccn2)c2c1CCC2	3%
CCCC(CCC)NCc1coc(-c2ccccc2Br)n1	-3%
CCOC(=O)C1CCCCN1Cc1coc(-c2ccccc2Br)n1 (stereo not drawn)	-3%
CCOc1ccccc1-c1nc(Cn2ncc3c2CCCC3)co1	12%
Cc1ccc(/C(=N/O)NCC2CC2)c(Oc2ccc3oc4ccccc4c3c2)n1	5%
CCOc1ccccc1-c1nc(CN2CCN(c3cccc(C)c3)C(C)C2)co1 (stereo not drawn)	-6%
O/N=C(\NC1CCCC1)c1ccc(Oc2ccc(Cl)cc2)nc1	98%
Cc1ccc2cccc(Oc3cc(/C(=N/O)NC4CCC(C)CC4)ccn3)c2n1 (stereo not drawn)	94%
O/N=C(\NCc1ccncc1)c1ccc(Oc2ccc3oc4ccccc4c3c2)nc1	-14%
Fc1cccc(-c2nc(CN3CCCCCC3)co2)c1	5%
CCc1ccc(Oc2ccc(/C(=N/O)NCc3ccc(OC)cc3)cn2)cc1	22%
COCC(C)N/C(=N\O)c1cccnc1Oc1ccccc1OCc1ccccc1 (stereo not drawn)	-7%
